According to PubChem BioAssay:

Columns and labels:
[1] = test system: Botulinum neurotoxin type F light chain protease (Clostridium botulinum); assay: Clostridium botulinum type F light chain protease inhibitors, microsphere substrate cleavage, validation (AID 588459); conditions: multiplex microsphere protease substrate cleavage assay, flow cytometry; at 10 µM; active compounds read high
[2] = biological target: Botulinum neurotoxin type A (Clostridium botulinum) (UniProt P0DPI0); assay: BoNT/A light chain protease inhibitors, biochemical, multiplex microsphere flow cytometry, validation set (AID 588460); conditions: at 10 µM, active compounds read high
Chain of Botulinum neurotoxin type A (Clostridium botulinum) (P0DPI0 whole entry, looked up): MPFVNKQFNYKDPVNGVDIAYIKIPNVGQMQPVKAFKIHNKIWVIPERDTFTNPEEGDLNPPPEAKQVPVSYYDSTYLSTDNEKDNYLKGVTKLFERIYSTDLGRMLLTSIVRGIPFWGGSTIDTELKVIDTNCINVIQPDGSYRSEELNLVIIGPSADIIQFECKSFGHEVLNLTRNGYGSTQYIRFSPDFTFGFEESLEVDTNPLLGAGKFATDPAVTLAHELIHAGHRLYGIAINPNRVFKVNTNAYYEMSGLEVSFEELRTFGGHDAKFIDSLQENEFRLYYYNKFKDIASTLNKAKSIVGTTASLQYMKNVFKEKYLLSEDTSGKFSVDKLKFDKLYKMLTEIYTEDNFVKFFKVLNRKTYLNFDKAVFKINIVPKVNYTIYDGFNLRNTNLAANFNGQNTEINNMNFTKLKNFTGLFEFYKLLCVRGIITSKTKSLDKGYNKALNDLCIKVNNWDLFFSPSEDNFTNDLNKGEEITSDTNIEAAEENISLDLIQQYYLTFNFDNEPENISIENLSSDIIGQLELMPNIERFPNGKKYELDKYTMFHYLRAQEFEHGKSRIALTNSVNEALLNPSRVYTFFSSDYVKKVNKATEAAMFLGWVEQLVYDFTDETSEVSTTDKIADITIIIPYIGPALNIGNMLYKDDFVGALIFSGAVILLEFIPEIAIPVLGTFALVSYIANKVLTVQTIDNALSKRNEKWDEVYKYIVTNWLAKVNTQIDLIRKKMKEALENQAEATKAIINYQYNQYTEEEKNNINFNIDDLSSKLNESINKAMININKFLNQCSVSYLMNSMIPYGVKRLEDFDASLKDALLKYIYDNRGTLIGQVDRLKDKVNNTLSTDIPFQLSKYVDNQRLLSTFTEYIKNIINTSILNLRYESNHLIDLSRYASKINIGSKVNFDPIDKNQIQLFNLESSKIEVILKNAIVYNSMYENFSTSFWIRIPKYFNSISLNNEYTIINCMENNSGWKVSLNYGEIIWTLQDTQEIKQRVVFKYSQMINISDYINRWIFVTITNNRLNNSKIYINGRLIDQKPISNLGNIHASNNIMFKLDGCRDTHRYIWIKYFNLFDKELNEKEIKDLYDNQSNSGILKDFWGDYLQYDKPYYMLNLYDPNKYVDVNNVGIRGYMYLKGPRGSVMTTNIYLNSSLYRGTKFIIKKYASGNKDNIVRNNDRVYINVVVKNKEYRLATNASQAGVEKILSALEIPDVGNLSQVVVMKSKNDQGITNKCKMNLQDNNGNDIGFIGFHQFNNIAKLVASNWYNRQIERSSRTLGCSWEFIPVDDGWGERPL

[3] = biological target: Lethal factor (Bacillus anthracis) (UniProt P15917); assay: Bacillus anthracis lethal factor inhibition, microsphere flow cytometry protease assay, validation at 10 µM (AID 588461); conditions: multiplex microsphere protease cleavage assay, active compounds read high
Chain of Lethal factor (Bacillus anthracis) (P15917 whole entry, looked up): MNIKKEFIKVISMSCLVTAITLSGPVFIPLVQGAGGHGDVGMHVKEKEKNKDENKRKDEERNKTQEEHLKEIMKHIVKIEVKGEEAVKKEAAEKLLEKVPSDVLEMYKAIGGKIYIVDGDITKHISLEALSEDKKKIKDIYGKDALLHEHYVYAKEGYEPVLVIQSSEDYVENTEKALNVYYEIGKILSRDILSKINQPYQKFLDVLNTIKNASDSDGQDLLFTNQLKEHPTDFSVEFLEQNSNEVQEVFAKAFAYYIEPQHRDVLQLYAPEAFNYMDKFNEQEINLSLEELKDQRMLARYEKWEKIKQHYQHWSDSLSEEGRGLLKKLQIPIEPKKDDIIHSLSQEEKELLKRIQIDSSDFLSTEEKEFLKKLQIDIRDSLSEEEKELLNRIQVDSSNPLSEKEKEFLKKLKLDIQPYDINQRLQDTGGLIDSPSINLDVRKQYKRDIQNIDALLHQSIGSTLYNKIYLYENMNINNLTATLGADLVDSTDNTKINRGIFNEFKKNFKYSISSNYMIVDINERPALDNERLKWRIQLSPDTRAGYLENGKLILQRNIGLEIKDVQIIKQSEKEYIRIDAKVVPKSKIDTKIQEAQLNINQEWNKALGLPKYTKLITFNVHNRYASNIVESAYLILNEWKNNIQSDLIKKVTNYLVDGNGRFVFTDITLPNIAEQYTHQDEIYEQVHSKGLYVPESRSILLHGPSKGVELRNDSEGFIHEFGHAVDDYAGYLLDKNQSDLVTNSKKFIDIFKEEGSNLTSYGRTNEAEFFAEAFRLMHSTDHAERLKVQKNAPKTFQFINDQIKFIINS

Measured: inhibition

COc1ccc(C=O)c(OC)c1
inactive: [1] -0.3% | [2] -0.5% | [3] 0.2%

CCc1cc2c(=O)c(-c3nc(C)cs3)coc2cc1OC(C)C(=O)NCCO (stereo unspecified)
inactive: [1] -3.3% | [2] -0.8% | [3] -2.1%

O=C(CN1CCN(Cc2ccccc2)CC1)N1CCCc2c1c(=O)oc1ccc(O)cc21
inactive: [1] 2% | [2] -1.5% | [3] -8.3%

CC1(C)C2CCC1(C(=O)O)c1nc3ccccc3nc12 (stereo unspecified)
inactive: [1] -0.2% | [2] -0.9% | [3] -0.2%

COc1ccc(C(=O)Nc2cccnc2)cc1C(=O)Nc1cccnc1
inactive: [1] 2.9% | [2] 1.3% | [3] -0.7%

O=C(Cc1ccccc1[N+](=O)[O-])NCCCN1CCOCC1
inactive: [1] -1.6% | [2] -0.1% | [3] 6.7%

COc1ccc(OC(C)C(=O)Nc2ccccc2F)cc1 (stereo unspecified)
inactive: [1] 0.8% | [2] -0.2% | [3] 1.9%

O=C(O)CCCCCN=C1CCc2ccccc2N1
inactive: [1] 1.6% | [2] -0.4% | [3] 0.8%

CCc1c(C)c2ccc(OCC(=O)OC(C)C)c(C)c2oc1=O
inactive: [1] -1.9% | [2] -0.4% | [3] -1.3%

CC1(C)CC(=O)C2=C(C1)c1c(ccc3ccccc13)NC2c1ccco1 (stereo unspecified)
inactive: [1] 1.8% | [2] 1.1% | [3] 3.8%

NC(=O)N1c2ccccc2C=Cc2ccccc21
inactive: [1] 1.3% | [2] -0.2% | [3] 8.1%

O=C(O)CCCCCCCC(=O)O
inactive: [1] 1.1% | [2] -0.8% | [3] -1.4%

CC[N+](C)(C)Cc1ccccc1Br
inactive: [1] 2.1% | [2] -0.1% | [3] 0.6%

COc1cc2c(cc1O)CC[C@@H]1[C@@H]2CC[C@]2(C)[C@@H](O)CC[C@@H]12
inactive: [1] -2.1% | [2] -2.2% | [3] -2.9%

Cc1ccccc1C(=O)NNc1ncnc2c1cnn2C
inactive: [1] 3.1% | [2] -0.7% | [3] 1.7%

O=C1CC(c2ccc(OCCCCCOc3ccc(C4CC(=O)NC4=O)cc3)cc2)C(=O)N1 (stereo unspecified)
inactive: [1] 2.5% | [2] 1.1% | [3] 2.1%

COc1ccccc1N1CCN(CC(O)COc2cccc3ccccc23)CC1 (stereo unspecified)
inactive: [1] -2% | [2] -2.3% | [3] -6.6%

O=C1C(O)CC2c3ccccc3CC3(CCCC3)N12 (stereo unspecified)
inactive: [1] 2% | [2] -1.5% | [3] -6%

CCCCC[C@H](O)/C=C/[C@@H]1[C@@H](C/C=C\CCCC(=O)O)[C@H]2CO[C@@H]1C2
inactive: [1] 0.5% | [2] -0.1% | [3] 3.3%

COc1ccc(NC2=C(Cl)C(=O)N(c3ccccc3)C2=O)c(OC)c1
inactive: [1] 3.7% | [2] 1% | [3] -0.3%

COc1cc(-c2nnc(-c3cccs3)o2)cc(OC)c1OC
inactive: [1] 1.3% | [2] 1.7% | [3] 4.3%

Cc1oc2cc(O)cc(O)c2c(=O)c1-c1ccc2c(c1)OCCCO2
inactive: [1] 1.4% | [2] -0.4% | [3] -5.8%

COc1ccc2nc(NC(=O)Nc3ccccc3)sc2c1
inactive: [1] -3.1% | [2] -2.6% | [3] -2.7%

O=C(CCNNC(=O)c1ccncc1)NCc1ccccc1
inactive: [1] 4.1% | [2] 0.9% | [3] 5.5%

COc1ccc(CNC(=O)N[C@H](C(=O)O)C(C)C)cc1OC
inactive: [1] -0.7% | [2] -1.2% | [3] -8.3%

COc1ccc2c(c1OC)C(=O)NC(C)=C(C(=O)OC(C)(C)C)C2O (stereo unspecified)
inactive: [1] 4.3% | [2] -0.4% | [3] -5.3%

O=C(Nc1ccccc1)OCC1CCCN2CCCCC12 (stereo unspecified)
inactive: [1] 0.6% | [2] 0.3% | [3] 2.5%

Cc1nc(C(=O)Nc2ccccc2Cl)cc2c1[nH]c1ccccc12
inactive: [1] -0.3% | [2] -0.9% | [3] -4.5%

CN(C)C(=O)CCCCCCCCC(=O)N(C)C
inactive: [1] -2.7% | [2] -0.9% | [3] -5.5%

O=C(c1ccc(F)cc1)[C@@H]1[C@@H](C(=O)c2ccccc2)[C@@]2(C(=O)Nc3ccccc32)[C@H]2c3ccccc3C=CN12
inactive: [1] 4.8% | [2] 0.3% | [3] -3.6%

O=C(O)c1ccccc1OCCOc1ccccc1
inactive: [1] 3.5% | [2] 2.5% | [3] 7.2%

COc1ccc(/C=C2\CC/C(=C\c3ccc(OC)c(OC)c3)C2=O)cc1OC
inactive: [1] 1.7% | [2] 0.1% | [3] -5.9%

COc1ccc2c(c1)CC[C@@H]1[C@@H]2CC[C@]2(C)C(=O)CC[C@@H]12
inactive: [1] -4% | [2] -1.5% | [3] -5%

CC(=O)Oc1ccc2c(=O)c(Oc3ccccc3[N+](=O)[O-])coc2c1
inactive: [1] 0.2% | [2] -1.2% | [3] -6.2%

COc1cc(/C=C/C(=O)N2CCCC2)cc(OC)c1OC
inactive: [1] -1.5% | [2] 0.4% | [3] 4.4%

COc1ccc(OC(C)C(=O)Nc2ccc([N+](=O)[O-])cc2)cc1 (stereo unspecified)
inactive: [1] 4% | [2] 1.9% | [3] -0.5%

O=C(Cc1ccccc1)NCC(=O)OCC(=O)c1ccccc1Cl
inactive: [1] 1% | [2] -2.5% | [3] -9.6%

CCOC(=O)c1c(C)oc2cc(Br)c(OC(C)C(=O)OCC)cc12 (stereo unspecified)
inactive: [1] -0.6% | [2] 0.5% | [3] -2.8%

CC1(C)CC(C(CC(=O)O)c2ccccc2)CCO1 (stereo unspecified)
inactive: [1] 0.4% | [2] -0.2% | [3] -7.8%

CCOc1ccc2nc(S(N)(=O)=O)sc2c1
inactive: [1] 2% | [2] 0% | [3] 8.4%

O=C(/C=C/Sc1ccccc1)c1ccccc1
inactive: [1] -0.5% | [2] -0.8% | [3] -4.1%

CN1CCN(C2=Nc3ccccc3Oc3ccc(Cl)cc32)CC1
inactive: [1] -0.8% | [2] -1.8% | [3] -3.9%
